# PubChem BioAssay AID2515 (National Center for Advancing Translational Sciences (NCATS), 2010)
# Inconclusive results are not listed. Activity calls are given as the source filed them. Calls follow the shape of the dose curve; as a rule, active = well fitted inhibition curve with a large enough effect; inconclusive = small, poorly fitted or top-dose-only effect; inactive = flat fitted curve, though single readings scatter.
# Target: Luciferin 4-monooxygenase (Photinus pyralis) (UniProt P08659)
# Experiment: Counterscreen Assay for Enhancers of SMN2 Splice Variant Expression: Interaction with Luciferase Reporter for Probe SAR
# Conditions: purified firefly luciferase, luminescence inhibition
# Source text: NIH Chemical Genomics Center [NCGC] NIH Molecular Libraries Probe Production centers Network [MLPCN] MLPCN Grant: R03 MH084179-01 Assay Submitter (PI): Elliot Androphy NCGC Assay Overview: Spinal muscular atrophy (SMA) is caused by insufficient levels of the survival motor neuron protein SMN. The SMN locus on chromosome 5q13 contains two inverted copies of SMN called SMN1 and SMN2 which are 99% identical at the amino acid level. SMN1 is a fully functional protein and SMN2 skips exon 7 90% of the time. Skipping of exon 7 produces non-functional protein product. 10% of the SMN2 protein includes exon 7 and is fully functional. In the SMA disease state, mutations in the SMN1 locus are the cause of the disease state. […]
# NCGC Assay Protocol Summary: The primary screen utilizes a luciferase reporter gene assay, combining the promoter and splicing based cassettes in tandem with the major portion of the native SMN1 cDNA, and then transfected into HEK293 cells. […] Sequence, Parameter, Value, Description (1) Reagent, 2.5 uL, Enzyme in buffer (note A) (2) Compound, 23 nL, From stock solutions (3) Time, 5 minutes, Room temp (4) Reagent#2.5 ul, Luciferase detection reagent (note B) (5) Detector, 1 sec integrate, Luminescent read on Viewlux (note C) Sigma enzyme (1 mg) considered to be MW 61,000 diluted in 357 ul assay buffer to 50 uM stock. […]
# Luciferin 4-monooxygenase (Photinus pyralis), sequence (P08659 whole entry, looked up, canonical isoform): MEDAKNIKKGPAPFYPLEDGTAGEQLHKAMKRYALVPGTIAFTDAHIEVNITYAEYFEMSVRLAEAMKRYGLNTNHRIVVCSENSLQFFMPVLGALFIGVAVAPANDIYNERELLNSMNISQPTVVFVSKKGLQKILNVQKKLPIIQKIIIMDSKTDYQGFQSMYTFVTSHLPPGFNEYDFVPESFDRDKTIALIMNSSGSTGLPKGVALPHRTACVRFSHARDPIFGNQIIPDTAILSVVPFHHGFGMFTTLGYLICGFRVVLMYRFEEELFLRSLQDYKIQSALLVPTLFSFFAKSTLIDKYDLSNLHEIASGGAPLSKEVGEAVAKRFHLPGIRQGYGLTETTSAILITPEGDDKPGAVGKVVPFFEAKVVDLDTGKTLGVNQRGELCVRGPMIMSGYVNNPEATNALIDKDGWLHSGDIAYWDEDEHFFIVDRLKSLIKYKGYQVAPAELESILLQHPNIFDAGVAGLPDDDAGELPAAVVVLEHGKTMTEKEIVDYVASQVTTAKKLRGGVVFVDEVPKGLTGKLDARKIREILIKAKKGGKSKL
structure (smiles),measurement,value
Brc1ccc(-c2csc(N3CCCCC3)n2)cc1,Potency,17.9 µM (active)
